In ChEMBL document CHEMBL1961873, “Compounds: GSK PKIS; Assays: Nanosyn kinase panel” (2012):

Tests used:
[1] = test system: Epidermal growth factor receptor (Homo sapiens), P00533 [T790M]; details: at 1 µM
[2] = test system: Epidermal growth factor receptor (Homo sapiens), P00533 [L858R,T790M]; details: at 0.1 µM
[3] = test system: Epidermal growth factor receptor (Homo sapiens), P00533 [L858R,T790M]; details: at 1 µM
[4] = target: Ephrin type-A receptor 2 (Homo sapiens) (UniProt P29317); details: at 0.1 µM
[5] = target: Ephrin type-A receptor 2 (Homo sapiens) (UniProt P29317); details: at 1 µM
[6] = target: T1, Ephrin type-A receptor 3 (Homo sapiens) (UniProt P29320); details: at 0.1 µM
T1 sequence (whole entry): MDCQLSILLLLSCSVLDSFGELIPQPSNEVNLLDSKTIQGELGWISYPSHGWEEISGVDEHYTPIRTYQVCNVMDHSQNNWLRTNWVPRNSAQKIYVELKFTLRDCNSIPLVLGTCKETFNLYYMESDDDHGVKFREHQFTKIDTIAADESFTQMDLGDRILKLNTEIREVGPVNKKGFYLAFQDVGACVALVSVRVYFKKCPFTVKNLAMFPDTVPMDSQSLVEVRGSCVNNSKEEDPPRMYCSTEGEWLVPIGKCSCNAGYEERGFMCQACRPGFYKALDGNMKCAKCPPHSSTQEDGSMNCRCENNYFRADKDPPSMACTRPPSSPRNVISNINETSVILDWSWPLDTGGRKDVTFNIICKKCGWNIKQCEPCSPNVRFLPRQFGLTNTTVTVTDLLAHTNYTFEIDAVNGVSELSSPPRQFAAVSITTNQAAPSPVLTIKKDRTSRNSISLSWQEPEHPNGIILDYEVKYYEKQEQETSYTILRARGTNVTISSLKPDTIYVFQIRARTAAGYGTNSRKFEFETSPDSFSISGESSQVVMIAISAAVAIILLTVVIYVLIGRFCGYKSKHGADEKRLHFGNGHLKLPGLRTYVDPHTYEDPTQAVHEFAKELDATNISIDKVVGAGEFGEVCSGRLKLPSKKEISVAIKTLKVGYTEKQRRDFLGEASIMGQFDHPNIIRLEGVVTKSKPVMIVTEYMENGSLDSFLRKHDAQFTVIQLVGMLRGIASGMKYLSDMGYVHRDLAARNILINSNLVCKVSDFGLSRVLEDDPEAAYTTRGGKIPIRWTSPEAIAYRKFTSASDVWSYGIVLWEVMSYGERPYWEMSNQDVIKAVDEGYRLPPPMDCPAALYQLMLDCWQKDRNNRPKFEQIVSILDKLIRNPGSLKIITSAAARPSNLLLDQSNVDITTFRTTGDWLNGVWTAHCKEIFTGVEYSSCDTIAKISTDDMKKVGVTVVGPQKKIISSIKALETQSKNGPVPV

[7] = target: T1, Ephrin type-A receptor 3 (Homo sapiens); details: at 1 µM
[8] = target: Ephrin type-A receptor 4 (Homo sapiens) (UniProt P54764); details: at 0.1 µM
[9] = target: Ephrin type-A receptor 4 (Homo sapiens) (UniProt P54764); details: at 1 µM
[10] = target: T2, Ephrin type-B receptor 2 (Homo sapiens) (UniProt P29323); details: at 0.1 µM
T2 sequence (whole entry): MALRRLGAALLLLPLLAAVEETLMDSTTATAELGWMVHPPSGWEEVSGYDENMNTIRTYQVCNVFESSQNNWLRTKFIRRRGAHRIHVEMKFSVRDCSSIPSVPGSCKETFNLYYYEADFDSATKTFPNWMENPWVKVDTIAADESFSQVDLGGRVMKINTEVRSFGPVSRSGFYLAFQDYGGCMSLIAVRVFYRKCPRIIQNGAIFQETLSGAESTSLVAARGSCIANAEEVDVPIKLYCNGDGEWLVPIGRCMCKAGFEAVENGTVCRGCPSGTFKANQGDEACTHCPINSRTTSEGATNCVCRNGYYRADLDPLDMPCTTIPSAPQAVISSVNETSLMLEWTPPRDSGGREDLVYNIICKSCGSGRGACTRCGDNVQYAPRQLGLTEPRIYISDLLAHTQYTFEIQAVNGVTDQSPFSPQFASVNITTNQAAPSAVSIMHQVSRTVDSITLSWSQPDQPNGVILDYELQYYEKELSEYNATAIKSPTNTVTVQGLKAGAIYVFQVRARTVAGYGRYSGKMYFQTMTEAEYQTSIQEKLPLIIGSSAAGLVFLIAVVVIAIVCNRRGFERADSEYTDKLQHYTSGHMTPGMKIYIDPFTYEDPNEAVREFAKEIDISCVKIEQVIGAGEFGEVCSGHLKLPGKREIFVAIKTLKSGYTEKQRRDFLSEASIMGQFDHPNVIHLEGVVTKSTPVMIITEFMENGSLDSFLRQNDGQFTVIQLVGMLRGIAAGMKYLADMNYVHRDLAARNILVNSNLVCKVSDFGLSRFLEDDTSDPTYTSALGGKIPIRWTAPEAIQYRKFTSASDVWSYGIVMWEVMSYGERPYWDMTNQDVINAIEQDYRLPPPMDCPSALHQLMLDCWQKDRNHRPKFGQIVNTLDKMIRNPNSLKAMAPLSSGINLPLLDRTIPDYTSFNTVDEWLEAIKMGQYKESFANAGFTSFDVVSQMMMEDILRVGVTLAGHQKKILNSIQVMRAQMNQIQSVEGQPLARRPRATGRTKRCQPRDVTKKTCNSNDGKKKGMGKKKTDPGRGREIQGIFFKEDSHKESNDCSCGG

[11] = target: T2, Ephrin type-B receptor 2 (Homo sapiens); details: at 1 µM
[12] = target: T3, Ephrin type-B receptor 3 (Homo sapiens) (UniProt P54753); details: at 0.1 µM
T3 sequence (whole entry): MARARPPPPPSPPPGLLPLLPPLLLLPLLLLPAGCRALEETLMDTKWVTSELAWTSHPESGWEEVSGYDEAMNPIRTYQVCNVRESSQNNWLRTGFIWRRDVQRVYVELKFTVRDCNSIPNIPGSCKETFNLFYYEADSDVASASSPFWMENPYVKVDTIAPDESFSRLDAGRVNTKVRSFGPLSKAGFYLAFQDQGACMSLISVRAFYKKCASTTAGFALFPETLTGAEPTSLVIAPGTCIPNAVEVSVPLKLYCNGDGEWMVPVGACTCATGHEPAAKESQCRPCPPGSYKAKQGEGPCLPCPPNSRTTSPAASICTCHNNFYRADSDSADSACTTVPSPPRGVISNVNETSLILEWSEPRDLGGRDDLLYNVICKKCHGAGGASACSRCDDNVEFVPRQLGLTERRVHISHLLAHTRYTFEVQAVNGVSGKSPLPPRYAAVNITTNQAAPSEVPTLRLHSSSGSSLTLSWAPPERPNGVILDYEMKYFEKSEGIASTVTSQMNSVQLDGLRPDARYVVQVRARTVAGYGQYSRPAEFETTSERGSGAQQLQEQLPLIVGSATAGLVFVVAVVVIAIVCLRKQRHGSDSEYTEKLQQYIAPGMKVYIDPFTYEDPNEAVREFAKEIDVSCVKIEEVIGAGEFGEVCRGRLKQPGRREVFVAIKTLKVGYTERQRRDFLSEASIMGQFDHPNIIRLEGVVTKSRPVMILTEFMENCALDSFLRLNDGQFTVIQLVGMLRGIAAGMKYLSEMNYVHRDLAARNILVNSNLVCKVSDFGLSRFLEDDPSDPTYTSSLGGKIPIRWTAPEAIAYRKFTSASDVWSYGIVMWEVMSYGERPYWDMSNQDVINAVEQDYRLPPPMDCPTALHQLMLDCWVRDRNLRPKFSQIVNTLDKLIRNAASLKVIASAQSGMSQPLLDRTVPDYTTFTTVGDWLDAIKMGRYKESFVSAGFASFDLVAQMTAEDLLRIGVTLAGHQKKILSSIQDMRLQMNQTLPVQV

[13] = target: T3, Ephrin type-B receptor 3 (Homo sapiens); details: at 1 µM
[14] = target: T4, Ephrin type-B receptor 4 (Homo sapiens) (UniProt P54760); details: at 0.1 µM
T4 sequence (whole entry): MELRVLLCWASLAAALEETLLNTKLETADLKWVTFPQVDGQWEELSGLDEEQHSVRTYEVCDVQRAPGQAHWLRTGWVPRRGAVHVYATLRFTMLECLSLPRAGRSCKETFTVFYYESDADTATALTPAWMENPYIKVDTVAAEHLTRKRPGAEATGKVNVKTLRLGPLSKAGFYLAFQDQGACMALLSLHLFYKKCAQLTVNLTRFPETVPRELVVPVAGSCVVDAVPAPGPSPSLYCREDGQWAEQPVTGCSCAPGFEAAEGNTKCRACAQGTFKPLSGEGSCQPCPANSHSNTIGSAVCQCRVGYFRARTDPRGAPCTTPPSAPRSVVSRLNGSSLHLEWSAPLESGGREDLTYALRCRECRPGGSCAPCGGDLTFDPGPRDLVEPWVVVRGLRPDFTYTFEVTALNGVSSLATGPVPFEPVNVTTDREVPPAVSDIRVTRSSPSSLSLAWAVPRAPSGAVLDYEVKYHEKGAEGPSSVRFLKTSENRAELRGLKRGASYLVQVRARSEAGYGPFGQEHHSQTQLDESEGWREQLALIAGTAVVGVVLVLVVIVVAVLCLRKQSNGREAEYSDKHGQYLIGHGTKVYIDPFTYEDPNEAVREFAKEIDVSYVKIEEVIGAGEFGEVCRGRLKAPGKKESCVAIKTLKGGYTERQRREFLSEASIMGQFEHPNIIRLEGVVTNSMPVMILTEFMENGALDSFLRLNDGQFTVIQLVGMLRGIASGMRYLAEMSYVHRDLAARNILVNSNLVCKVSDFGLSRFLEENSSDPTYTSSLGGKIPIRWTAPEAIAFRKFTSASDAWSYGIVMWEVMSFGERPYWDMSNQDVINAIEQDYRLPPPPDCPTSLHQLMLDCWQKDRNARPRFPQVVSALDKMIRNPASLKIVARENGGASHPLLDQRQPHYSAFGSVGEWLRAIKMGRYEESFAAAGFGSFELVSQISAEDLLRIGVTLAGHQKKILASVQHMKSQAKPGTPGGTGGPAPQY

[15] = target: T4, Ephrin type-B receptor 4 (Homo sapiens); details: at 1 µM
[16] = target: Receptor tyrosine-protein kinase erbB-2 (Homo sapiens) (UniProt P04626); details: at 0.1 µM
[17] = target: Receptor tyrosine-protein kinase erbB-2 (Homo sapiens) (UniProt P04626); details: at 1 µM
[18] = target: Receptor tyrosine-protein kinase erbB-4 (Homo sapiens) (UniProt Q15303); details: at 0.1 µM
[19] = target: Receptor tyrosine-protein kinase erbB-4 (Homo sapiens) (UniProt Q15303); details: at 1 µM
[20] = target: Tyrosine-protein kinase Fer (Homo sapiens) (UniProt P16591); details: at 0.1 µM;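 also: reported figures are averaged percent inhibition of FER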
Sequence of Tyrosine-protein kinase Fer (Homo sapiens) (P16591 whole entry, looked up): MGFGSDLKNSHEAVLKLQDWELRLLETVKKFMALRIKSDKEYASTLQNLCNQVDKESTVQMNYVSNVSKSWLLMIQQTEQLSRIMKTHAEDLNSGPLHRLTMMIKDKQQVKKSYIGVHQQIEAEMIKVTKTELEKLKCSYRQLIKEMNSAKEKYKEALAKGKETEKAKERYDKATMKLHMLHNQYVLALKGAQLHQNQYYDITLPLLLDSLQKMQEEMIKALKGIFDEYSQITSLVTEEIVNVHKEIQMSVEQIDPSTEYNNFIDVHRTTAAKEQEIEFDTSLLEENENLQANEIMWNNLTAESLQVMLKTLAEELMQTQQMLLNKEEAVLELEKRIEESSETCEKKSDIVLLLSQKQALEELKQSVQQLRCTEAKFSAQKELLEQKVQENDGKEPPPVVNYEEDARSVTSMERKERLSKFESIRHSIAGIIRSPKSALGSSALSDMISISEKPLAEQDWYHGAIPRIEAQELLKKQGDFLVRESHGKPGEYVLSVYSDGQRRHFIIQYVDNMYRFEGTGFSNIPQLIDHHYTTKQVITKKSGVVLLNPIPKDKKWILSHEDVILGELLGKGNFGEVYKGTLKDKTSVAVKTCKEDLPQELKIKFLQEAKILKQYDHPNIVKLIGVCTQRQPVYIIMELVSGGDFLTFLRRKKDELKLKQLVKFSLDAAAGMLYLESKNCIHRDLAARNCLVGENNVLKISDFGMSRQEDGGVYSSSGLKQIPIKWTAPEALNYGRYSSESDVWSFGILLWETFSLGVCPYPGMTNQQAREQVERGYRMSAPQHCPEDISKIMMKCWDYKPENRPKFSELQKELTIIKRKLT

Sequence of Epidermal growth factor receptor (Homo sapiens), P00533 [T790M] (P00533 whole entry T790M): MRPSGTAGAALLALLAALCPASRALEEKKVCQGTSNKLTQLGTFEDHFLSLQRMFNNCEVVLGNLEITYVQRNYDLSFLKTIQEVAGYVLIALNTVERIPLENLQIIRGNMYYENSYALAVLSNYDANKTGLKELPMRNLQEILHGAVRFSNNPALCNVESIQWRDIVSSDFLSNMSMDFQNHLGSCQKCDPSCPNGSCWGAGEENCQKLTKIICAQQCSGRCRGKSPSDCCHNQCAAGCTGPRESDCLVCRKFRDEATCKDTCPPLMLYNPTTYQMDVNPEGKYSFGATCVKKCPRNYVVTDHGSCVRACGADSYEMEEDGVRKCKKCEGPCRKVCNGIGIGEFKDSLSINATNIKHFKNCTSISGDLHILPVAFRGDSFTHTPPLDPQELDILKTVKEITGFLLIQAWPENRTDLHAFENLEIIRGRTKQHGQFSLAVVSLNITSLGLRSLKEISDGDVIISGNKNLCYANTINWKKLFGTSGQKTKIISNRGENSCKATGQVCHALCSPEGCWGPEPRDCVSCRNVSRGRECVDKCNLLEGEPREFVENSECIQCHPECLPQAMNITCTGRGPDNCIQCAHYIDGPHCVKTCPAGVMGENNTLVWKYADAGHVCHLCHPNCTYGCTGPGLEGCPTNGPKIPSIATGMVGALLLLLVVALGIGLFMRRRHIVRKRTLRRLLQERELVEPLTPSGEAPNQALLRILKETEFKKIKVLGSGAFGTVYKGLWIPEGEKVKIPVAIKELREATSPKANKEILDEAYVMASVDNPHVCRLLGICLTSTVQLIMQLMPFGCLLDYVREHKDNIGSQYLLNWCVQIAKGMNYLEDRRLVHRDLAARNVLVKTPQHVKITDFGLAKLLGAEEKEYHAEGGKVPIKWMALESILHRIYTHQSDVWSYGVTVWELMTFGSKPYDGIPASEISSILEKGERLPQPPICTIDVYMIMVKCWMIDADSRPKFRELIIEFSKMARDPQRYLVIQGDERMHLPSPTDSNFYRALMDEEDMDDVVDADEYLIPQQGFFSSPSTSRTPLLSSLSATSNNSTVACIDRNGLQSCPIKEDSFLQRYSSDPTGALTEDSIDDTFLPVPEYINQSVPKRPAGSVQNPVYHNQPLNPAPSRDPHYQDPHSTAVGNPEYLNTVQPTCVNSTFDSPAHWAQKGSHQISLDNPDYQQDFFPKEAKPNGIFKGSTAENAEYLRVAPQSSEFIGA
Sequence of Ephrin type-A receptor 2 (Homo sapiens) (P29317 whole entry): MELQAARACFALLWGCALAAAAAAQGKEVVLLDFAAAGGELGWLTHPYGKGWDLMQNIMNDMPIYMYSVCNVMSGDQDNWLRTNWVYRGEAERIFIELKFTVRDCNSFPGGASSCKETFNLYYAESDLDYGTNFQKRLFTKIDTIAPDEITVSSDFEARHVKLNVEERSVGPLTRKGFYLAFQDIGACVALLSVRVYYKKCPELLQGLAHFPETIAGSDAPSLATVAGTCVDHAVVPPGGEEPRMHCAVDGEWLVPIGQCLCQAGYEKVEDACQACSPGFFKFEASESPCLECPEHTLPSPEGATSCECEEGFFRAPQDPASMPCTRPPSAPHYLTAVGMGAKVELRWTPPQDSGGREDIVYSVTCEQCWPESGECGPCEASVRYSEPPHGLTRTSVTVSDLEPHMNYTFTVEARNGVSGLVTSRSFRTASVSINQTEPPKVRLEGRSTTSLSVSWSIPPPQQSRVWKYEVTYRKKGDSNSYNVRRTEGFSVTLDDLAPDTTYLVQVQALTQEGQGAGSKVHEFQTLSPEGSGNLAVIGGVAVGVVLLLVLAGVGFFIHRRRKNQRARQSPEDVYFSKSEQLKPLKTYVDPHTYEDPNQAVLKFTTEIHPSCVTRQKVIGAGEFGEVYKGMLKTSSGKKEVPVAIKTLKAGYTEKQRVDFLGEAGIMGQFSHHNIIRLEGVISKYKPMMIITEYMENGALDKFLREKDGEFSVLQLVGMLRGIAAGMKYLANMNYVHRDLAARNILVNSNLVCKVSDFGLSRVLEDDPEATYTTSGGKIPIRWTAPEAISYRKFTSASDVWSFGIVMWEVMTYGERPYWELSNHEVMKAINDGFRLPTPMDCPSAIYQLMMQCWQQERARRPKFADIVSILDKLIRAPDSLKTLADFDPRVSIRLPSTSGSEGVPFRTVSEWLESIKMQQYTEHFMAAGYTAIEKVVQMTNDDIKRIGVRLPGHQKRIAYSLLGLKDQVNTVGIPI
Sequence of Receptor tyrosine-protein kinase erbB-4 (Homo sapiens) (Q15303 whole entry): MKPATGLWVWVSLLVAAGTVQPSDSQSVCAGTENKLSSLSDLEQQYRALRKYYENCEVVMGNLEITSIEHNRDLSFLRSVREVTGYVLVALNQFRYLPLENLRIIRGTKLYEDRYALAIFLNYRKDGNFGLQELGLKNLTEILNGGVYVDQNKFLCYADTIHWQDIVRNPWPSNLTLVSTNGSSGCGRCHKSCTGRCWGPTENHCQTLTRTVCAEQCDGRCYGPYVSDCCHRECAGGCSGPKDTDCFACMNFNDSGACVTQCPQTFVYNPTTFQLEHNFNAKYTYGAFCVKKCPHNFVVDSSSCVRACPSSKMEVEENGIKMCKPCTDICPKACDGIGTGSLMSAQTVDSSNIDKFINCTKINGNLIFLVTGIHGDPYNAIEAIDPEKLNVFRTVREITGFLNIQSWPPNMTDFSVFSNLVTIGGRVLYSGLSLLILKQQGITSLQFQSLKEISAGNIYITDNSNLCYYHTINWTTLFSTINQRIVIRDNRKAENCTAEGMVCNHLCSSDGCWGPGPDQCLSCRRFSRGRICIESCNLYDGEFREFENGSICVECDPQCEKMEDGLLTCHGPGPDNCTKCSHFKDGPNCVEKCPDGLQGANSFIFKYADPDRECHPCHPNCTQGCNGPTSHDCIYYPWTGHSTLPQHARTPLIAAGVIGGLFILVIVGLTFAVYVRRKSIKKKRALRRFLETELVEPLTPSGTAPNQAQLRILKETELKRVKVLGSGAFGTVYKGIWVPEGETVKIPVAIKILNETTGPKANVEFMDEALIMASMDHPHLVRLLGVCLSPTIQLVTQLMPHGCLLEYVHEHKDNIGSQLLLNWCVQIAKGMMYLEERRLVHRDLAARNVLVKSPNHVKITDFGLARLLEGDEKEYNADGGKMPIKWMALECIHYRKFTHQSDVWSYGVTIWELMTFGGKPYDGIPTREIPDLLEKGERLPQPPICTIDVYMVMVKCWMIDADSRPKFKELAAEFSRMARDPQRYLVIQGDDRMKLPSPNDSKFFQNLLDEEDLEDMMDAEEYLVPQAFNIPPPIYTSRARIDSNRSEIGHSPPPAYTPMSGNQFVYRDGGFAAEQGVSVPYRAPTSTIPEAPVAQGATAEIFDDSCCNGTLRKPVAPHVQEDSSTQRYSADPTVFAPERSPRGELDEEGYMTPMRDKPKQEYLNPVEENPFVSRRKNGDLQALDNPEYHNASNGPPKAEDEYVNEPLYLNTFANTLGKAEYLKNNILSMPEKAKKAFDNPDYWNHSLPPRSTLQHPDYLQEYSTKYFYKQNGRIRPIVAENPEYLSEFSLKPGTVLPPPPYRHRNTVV

Structure (SMILES)	inhibition [1]	inhibition [2]	inhibition [3]	inhibition [4]	inhibition [5]	inhibition [6]	inhibition [7]	inhibition [8]	inhibition [9]	inhibition [10]	inhibition [11]	inhibition [12]	inhibition [13]	inhibition [14]	inhibition [15]	inhibition [16]	inhibition [17]	inhibition [18]	inhibition [19]	inhibition [20]
CCN1CCC(C(=O)Nc2n[nH]c3nnc(-c4cccc(F)c4F)cc23)CC1	0.18%	0.75%	-1.85%	-3.74%	-3.34%	-0.58%	-0.43%	-1.7%	-0.26%	0.41%	0.53%	0.69%	1.64%	0.49%	-0.12%	1.2%	0.02%	-0.85%	0.79%	-0.15%
Cc1ccc(-c2cc3c(NC(=O)C4CC4)ncnc3o2)cc1	0.67%	1.96%	5.94%	3.08%	7.49%	3.73%	5.51%	8.88%	20.5%	9.13%	36.6%	5.13%	1.62%	3.05%	12.9%	0.91%	-0.45%	9.66%	11.1%	8.51%
N#Cc1cccc(Nc2ncc(-c3ccccc3)o2)c1	3.24%	0.29%	3.37%	1.14%	0.54%	2.39%	1.84%	6.35%	8.39%	2.84%	0.63%	3.66%	1.53%	0.33%	0.44%	2.68%	4.17%	6.42%	9.11%	1.76%
CS(=O)(=O)CCNCc1ccoc1-c1ccc2ncnc(Nc3ccc(OCc4ccccc4)cc3)c2c1	4.58%	-0.19%	-0.52%	-2.48%	-2.19%	0.44%	2.32%	4.33%	6.25%	4.8%	7.96%	3.15%	2.98%	0.88%	1.51%	3.25%	50.9%	32.3%	79.9%	-0.1%
CCS(=O)(=O)c1ccc(OC)c(Nc2ncc(-c3cccc(C(C)=O)c3)o2)c1	4.71%	1.19%	7.18%	3.84%	2.23%	3.51%	6.85%	9.55%	16.9%	9.45%	21.8%	3.26%	5.98%	1.8%	6.82%	2.14%	6.11%	7.58%	11.1%	1.02%
c1ccc(-c2n[nH]cc2-c2ccnc(-c3ccc(OCCn4ccnc4)cc3)c2)nc1	0.85%	-0.66%	2.87%	-2.85%	-3.04%	-1.82%	0.58%	0.18%	0.69%	-0.16%	0.77%	1.4%	-0.01%	0.04%	-0.88%	0.33%	-1.51%	-1.46%	3.39%	1.51%
